Among all 5,500 compounds or so, about 2,000 (36%) were called active. Another 18% or so got no clear call; they are omitted. Cut-off read from the data, not from the text of the source: active = normalized growth mostly below about 0.91 (no sharp cut-off); inconclusive = no clear call, values can overlap the other calls; inactive = mostly above about 0.92. The list shows a part of the results.
Assay: chemical genetic growth profiling, strain panel (AID 1159580);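 note: tested at 20 µM; growth read once vehicle control cultures reached saturation at 30 °C; 1 = growth at the plate median or of vehicle wells; lower values mean less growth of the strain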
Settings: growth OD

Measured: normalized growth

COc1cnc(NS(=O)(=O)c2ccc(N)cc2)nc1
inactive: S. cerevisiae deletion strains, locus YJR075W, strain HOC1, active compounds read low 0.978 | S. cerevisiae deletion strains, locus YKL009W, strain mrt4, active compounds read low 0.994 | S. cerevisiae deletion strains, locus YKL068W, active compounds read low 0.983 | S. cerevisiae deletion strains, locus YKL085W, strain MDH1 (second series), active compounds read low 0.971 | S. cerevisiae deletion strains, locus YKL085W, strain MDH1, active compounds read low 0.971 | S. cerevisiae deletion strains, locus YKL160W, strain elf1, active compounds read low 0.999 | S. cerevisiae deletion strains, locus YKL190W, strain CNB1, active compounds read low 0.979 | S. cerevisiae deletion strains, locus YKR001C, strain vps1, active compounds read low 0.964 | S. cerevisiae deletion strains, locus YKR026C, strain gcn3, active compounds read low 1 | S. cerevisiae deletion strains, locus YKR091W, strain srl3, active compounds read low 0.998 | S. cerevisiae deletion strains, locus YLL001W, strain dnm1, active compounds read low 0.966 | S. cerevisiae deletion strains, locus YLL026W, active compounds read low 1 | S. cerevisiae deletion strains, locus YLL041C, strain sdh2, active compounds read low 0.997 | S. cerevisiae deletion strains, locus YLR027C, strain aat2, active compounds read low 1.01 | S. cerevisiae deletion strains, locus YLR039C, strain RIC1, active compounds read low 0.969 | S. cerevisiae deletion strains, locus YLR058C, strain SHM2, active compounds read low 0.976 | S. cerevisiae deletion strains, locus YLR102C, strain apc9, active compounds read low 0.973 | S. cerevisiae deletion strains, locus YLR113W, strain HOG1, active compounds read low 0.989 | S. cerevisiae deletion strains, locus YLR221C, strain rsa3, active compounds read low 0.988 | S. cerevisiae deletion strains, locus YLR258W, strain gsy2, active compounds read low 0.99 | S. cerevisiae deletion strains, locus YLR262C, strain YPT6 (second series), active compounds read low 1.02 | S. cerevisiae deletion strains, locus YLR262C, strain YPT6, active compounds read low 0.96 | S. cerevisiae deletion strains, locus YLR268W, strain sec22, active compounds read low 0.888 | S. cerevisiae deletion strains, locus YLR320W, strain mms22, active compounds read low 0.965 | S. cerevisiae deletion strains, locus YLR330W, strain CHS5, active compounds read low 0.994 | S. cerevisiae deletion strains, locus YLR342W, strain FKS1 (second series), active compounds read low 1.03 | S. cerevisiae deletion strains, locus YLR342W, strain FKS1, active compounds read low 1.01 | S. cerevisiae deletion strains, locus YLR357W, strain rsc2, active compounds read low 0.945 | S. cerevisiae deletion strains, locus YLR370C, strain arc18, active compounds read low 1 | S. cerevisiae deletion strains, locus YLR371W, strain rom2, active compounds read low 0.97 | S. cerevisiae deletion strains, locus YLR384C, strain iki3, active compounds read low 1 | S. cerevisiae deletion strains, locus YLR418C, strain cdc73, active compounds read low 0.99 | S. cerevisiae deletion strains, locus YML016C, strain PPZ1, active compounds read low 0.993 | S. cerevisiae deletion strains, locus YML032C, strain rad52, active compounds read low 0.97 | S. cerevisiae deletion strains, locus YML120C, strain ndi1, active compounds read low 1.02 | S. cerevisiae deletion strains, locus YML124C, strain tub3, active compounds read low 0.979 | S. cerevisiae deletion strains, locus YMR058W, strain fet3, active compounds read low 1 | S. cerevisiae deletion strains, locus YMR078C, strain ctf18, active compounds read low 0.976 | S. cerevisiae deletion strains, locus YMR125W, strain sto1, active compounds read low 0.991 | S. cerevisiae deletion strains, locus YMR129W, active compounds read low 0.985 | S. cerevisiae deletion strains, locus YMR205C, strain PFK2, active compounds read low 0.998 | S. cerevisiae deletion strains, locus YMR223W, strain ubp8, active compounds read low 0.979 | S. cerevisiae deletion strains, locus YMR231W, strain pep5, active compounds read low 0.998 | S. cerevisiae deletion strains, locus YMR307W, strain GAS1, active compounds read low 1.03 | S. cerevisiae deletion strains, locus YNL067W, strain RPL9B, active compounds read low 0.982 | S. cerevisiae deletion strains, locus YNL071W, strain lat1, active compounds read low 1.01 | S. cerevisiae deletion strains, locus YNL183C, strain NPR1, active compounds read low 0.933 | S. cerevisiae deletion strains, locus YNL209W, strain ssb2, active compounds read low 0.997 | S. cerevisiae deletion strains, locus YNL233W, strain BNI4, active compounds read low 1 | S. cerevisiae deletion strains, locus YNL248C, strain rpa49, active compounds read low 0.982 | S. cerevisiae deletion strains, locus YNL250W, strain rad50, active compounds read low 0.982 | S. cerevisiae deletion strains, locus YNL271C, strain bni1, active compounds read low 0.979 | S. cerevisiae deletion strains, locus YNL298W, strain CLA4, active compounds read low 0.965 | S. cerevisiae deletion strains, locus YNL307C, strain MCK1, active compounds read low 0.981 | S. cerevisiae deletion strains, locus YNL322C, strain KRE1 (second series), active compounds read low 0.986 | S. cerevisiae deletion strains, locus YNR049C, strain mso1, active compounds read low 1 | S. cerevisiae deletion strains, locus YNR052C, strain pop2, active compounds read low 0.977 | S. cerevisiae deletion strains, locus YOL006C, strain TOP1, active compounds read low 0.945 | S. cerevisiae deletion strains, locus YOL012C, strain htz1 0.813 | S. cerevisiae deletion strains, locus YOL147C, strain pex11, active compounds read low 0.985 | S. cerevisiae deletion strains, locus YOR001W, strain rrp6, active compounds read low 0.99 | S. cerevisiae deletion strains, locus YOR061W, strain CKA2, active compounds read low 0.962 | S. cerevisiae deletion strains, locus YOR069W, strain VPS5, active compounds read low 0.993 | S. cerevisiae deletion strains, locus YOR070C, strain gyp1, active compounds read low 1.01 | S. cerevisiae deletion strains, locus YOR080W, strain dia2, active compounds read low 0.98 | S. cerevisiae deletion strains, locus YOR083W, strain WHI5, active compounds read low 0.943 | S. cerevisiae deletion strains, locus YOR106W, strain vam3, active compounds read low 0.986 | S. cerevisiae deletion strains, locus YOR136W, strain idh2, active compounds read low 0.987 | S. cerevisiae deletion strains, locus YOR144C, strain elg1, active compounds read low 0.976 | S. cerevisiae deletion strains, locus YOR184W, strain ser1, active compounds read low 0.985 | S. cerevisiae deletion strains, locus YOR231W, strain MKK1, active compounds read low 0.99 | S. cerevisiae deletion strains, locus YOR265W, strain rbl2, active compounds read low 1.02 | S. cerevisiae deletion strains, locus YOR270C, strain vph1, active compounds read low 1.04 | S. cerevisiae deletion strains, locus YOR290C, strain snf2, active compounds read low 0.984 | S. cerevisiae deletion strains, locus YOR316C, strain cot1, active compounds read low 0.958 | S. cerevisiae deletion strains, locus YPL051W, strain arl3, active compounds read low 0.999 | S. cerevisiae deletion strains, locus YPL055C, strain LGE1, active compounds read low 0.949 | S. cerevisiae deletion strains, locus YPL078C, strain atp4, active compounds read low 0.991 | S. cerevisiae deletion strains, locus YPL106C, strain sse1, active compounds read low 0.952 | S. cerevisiae deletion strains, locus YPL240C, strain hsp82, active compounds read low 1 | S. cerevisiae deletion strains, locus YPL256C, strain CLN2, active compounds read low 0.99 | S. cerevisiae deletion strains, locus YPR119W, strain clb2, active compounds read low 0.985 | S. cerevisiae deletion strains, locus YPR141C, strain kar3, active compounds read low 0.96 | S. cerevisiae deletion strains, locus YPR163C, strain tif3, active compounds read low 0.991 | S. cerevisiae deletion strains, locus YPR167C, strain met16, active compounds read low 0.983 | S. cerevisiae deletion strains, strain wtn01, active compounds read low 0.989 | S. cerevisiae strains, strain wild type, active compounds read low 0.983
